Results published in PubChem BioAssay (Tox21).
Unmarked numbers belong to inactive results. Records with an inconclusive call do not appear. Entries that show only a call come without a potency. Calls of active or inactive are those of the source. Unless noted, calls follow the shape of the dose curve; as a rule, active = well fitted curve in the direction sought with a large enough effect in the repeat runs; inconclusive = weak or mixed curves; inactive = no such curve, though single readings can be large; an effect the other way counts as inactive or inconclusive.

What was measured:
[1] = A CellTox Green Cytotoxicity Assay to monitor cytotoxicity in HepG2 cells - 0 hour (AID 1224882); also: nearly all actives have a fitted effect of over 35% in size
Method in brief: (§1)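 Read-out is fluorescence of a cyanine dye excluded from live cells that stains DNA of dead HepG2 cells, with signal proportional to cytotoxicity. Plates were read at 0, 8, 16, 24, 32 and 40 h after compound addition.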

[2] = A CellTox Green Cytotoxicity Assay to monitor cytotoxicity in HepG2 cells - 32 hour (AID 1224883); also: nearly all actives have a fitted effect of over 50% in size
Method in brief: as §1

[3] = A CellTox Green Cytotoxicity Assay to monitor cytotoxicity in HEK293 cells - 8 hour (AID 1224884); also: nearly all actives have a fitted effect of over 35% in size
Method in brief: (§2)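 Nonlytic real-time cytotoxicity: HEK293 + CellTox Green reagent plated, 5 h preincubation, pintool compound addition (23 nL in DMSO), 37 C for 40 h, fluorescence measured at successive time points.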

[4] = qHTS RealTime-Glo MT Cell Viability Assay in HepG2 cells - 16 hour (AID 1224885); also: nearly all actives have a fitted effect of over 50% in size
Method in brief: (§3)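 Real-time, nonlytic viability: 600 HepG2 cells/well mixed with NanoLuc enzyme plus prosubstrate; 5 h settle, compound (DMSO) added by pintool; luminescence monitored over 40 h at 37 C.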

[5] = qHTS RealTime-Glo MT Cell Viability Assay in HEK293 cells - 24 hour (AID 1224886); also: top concentration of the series differs between compounds; nearly all actives have a fitted effect of over 50% in size
Method in brief: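 Cells + reagent dispensed (600 cells/well, HEK293) → 5 h at 37 C/5% CO2 → 23 nL compound in DMSO pinned → 40 h at 37 C → luminescence read at 0, 8, 16, 24, 32, 40 h.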

[6] = qHTS RealTime-Glo MT Cell Viability Assay in HEK293 cells - 8 hour (AID 1224887); also: top concentration of the series differs between compounds; nearly all actives have a fitted effect of over 50% in size
Method in brief: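 Cells were seeded together with NanoLuc luciferase and a prosubstrate that viable cells reduce to a luciferase substrate. After a 5 h incubation at 37 C/5% CO2, compounds were added and luminescence was measured repeatedly during 40 h of treatment.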

[7] = A CellTox Green Cytotoxicity Assay to monitor cytotoxicity in HEK293 cells - 16 hour (AID 1224888); also: nearly all actives have a fitted effect of over 35% in size
Method in brief: as §2

[8] = qHTS RealTime-Glo MT Cell Viability Assay in HepG2 cells - 0 hour (AID 1224889); also: nearly all actives have a fitted effect of over 50% in size
Method in brief: as §3

[9] = A CellTox Green Cytotoxicity Assay to monitor cytotoxicity in HepG2 cells - 8 hour (AID 1224890); also: nearly all actives have a fitted effect of over 45% in size
Method in brief: as §1

[10] = qHTS assay to identify small molecule antagonists of the estrogen receptor alpha (ER-alpha) signaling pathway using the BG1 cell line in the presence of 0.1 nM 17-beta-estradiol - cell viability counter screen (AID 1259241); also: nearly all actives have a fitted effect of over 40% in size
Method in brief: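 Estradiol-stimulated (0.1 nM) VM7Luc4E2 cells exposed to compounds 22 hr; viability measured by fluorescence of cleaved CellTiter-Fluor substrate after 30 min.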

[11] = qHTS assay to identify small molecule antagonists of the androgen receptor (AR) signaling pathway using the MDA cell line in the presence of 0.5 nM R1881 - cell viability counter screen (AID 1259242); also: nearly all actives have a fitted effect of over 45% in size
Method in brief: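 Counter screen for cytotoxicity run in the same wells as the AR antagonist reporter screen: MDA-kb2 cells were treated 16 hr with test compounds and 0.5 nM R1881, then live-cell protease activity was measured by fluorescence.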

[12] = target: Estrogen receptor (Homo sapiens) (UniProt P03372); experiment: qHTS assay to identify small molecule antagonists of the estrogen receptor alpha (ER-alpha) signaling pathway using the BG1 cell line in the presence of 0.1 nM 17-beta-estradiol (AID 1259244); also: nearly all actives have a fitted effect of over 50% in size
Method in brief: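 Cells: VM7Luc4E2, endogenous ER-alpha, 4x ERE-luc stable. Pre-culture 5 d, phenol red-free, charcoal-stripped FBS. Plated 24 h, compound + E2 0.1 nM final, 22 h 37C/5% CO2. Readout ONE-Glo luminescence.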

[13] = qHTS assay to identify small molecule HDAC inhibitors (AID 1259364); also: nearly all actives have a fitted effect of over 45% in size; also: potency is read from the fitted curve at half-maximal effect
Method in brief: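 Luminescence from a cell-permeant luminogenic class I/II HDAC substrate reports endogenous deacetylase activity in intact HCT-116 cells treated with compounds for 2 h.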

[14] = qHTS assay to identify small molecule HDAC inhibitors - cell viability counter screen (AID 1259365)
Method in brief: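 After overnight seeding at 1,500 cells per well, wild-type HCT-116 cultures took up compounds in DMSO for 2hr at 37 C. Viable cell content came from luminescence with CellTiter-Glo.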

[15] = qHTS assay to identify small molecule agonists of the sonic hedgehog signaling (Shh) pathway - cell viability counter screen (AID 1259366); also: nearly all actives have a fitted effect of over 50% in size; also: potency is read from the fitted curve at half-maximal effect
Method in brief: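 Same-well cytotoxicity read. Gli1-Luc reporter 3T3 cells; compounds 24hr, 37C/5% CO2; CellTiter-Fluor fluorescence.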

[16] = qHTS assay to identify small molecule antagonists of the sonic hedgehog signaling (Shh) pathway - cell viability counter screen (AID 1259367); also: nearly all actives have a fitted effect of over 55% in size
Method in brief: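 Cells: 3T3 Gli1-Luc, 2,000/well, 4 hr pre-incubation. Compounds in DMSO, then conditioned medium. Incubation 24 hr, 37C, 5% CO2. CellTiter-Fluor at 23 hr, 1 hr, fluorescence.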

[17] = qHTS assay to identify small molecule agonists of the sonic hedgehog signaling (Shh) pathway (AID 1259368; calls by dose curve;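 also: NIH/3T3-derived 3T3Gli1-Luc cells carrying a stable Gli1-driven firefly luciferase reporter; series mostly up to about 92 µM; nearly all actives have a fitted effect of over 15% in size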)
Method in brief: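 3T3Gli1-Luc (NIH/3T3 clone, stable Gli1-Luc); 4 hr pre-incubation, then cpd in DMSO 24 hr, 37 C/5% CO2; luciferase reagent 30 min RT; luminescence.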

[18] = qHTS assay to identify small molecule antagonists of the sonic hedgehog signaling (Shh) pathway (AID 1259369; calls by dose curve; also: nearly all actives have a fitted effect of over 45% in size; also: potency is read from the fitted curve at half-maximal effect)
Method in brief: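 3T3Gli1-Luc, conditioned-medium-stimulated, 24hr cpd, 37C/5% CO2; Gli1-driven firefly Luc luminescence after 30min RT with luciferase reagent. Cells plated 4hr before cpd.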

[19] = target: Androgen receptor (Homo sapiens) (UniProt P10275); experiment: qHTS assay to identify small molecule antagonists of the androgen receptor (AR) signaling pathway using the MDA cell line in the presence of 0.5 nM R1881 (AID 1259243); also: nearly all actives have a fitted effect of over 50% in size
Method in brief: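 Luciferase luminescence is the read-out: compounds are tested for suppressing 0.5 nM R1881-driven MMTV reporter activity in MDA-kb2 cells after 16 hr at 37C.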

[20] = qHTS assay to identify small molecule phospholipidosis (PLD) inducers (AID 1259344; active = well fitted curve in the direction sought with a large enough effect; an effect the other way counts as inactive or inconclusive)
Method in brief: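 Phospholipidosis is scored by imaging LipidTOX-stained pits in HepG2 cells exposed to compound for 24 h at 37 C; pit counts and integrated intensities per well and per cell serve as outputs.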

Androgen receptor (Homo sapiens), sequence (P10275 whole entry, looked up): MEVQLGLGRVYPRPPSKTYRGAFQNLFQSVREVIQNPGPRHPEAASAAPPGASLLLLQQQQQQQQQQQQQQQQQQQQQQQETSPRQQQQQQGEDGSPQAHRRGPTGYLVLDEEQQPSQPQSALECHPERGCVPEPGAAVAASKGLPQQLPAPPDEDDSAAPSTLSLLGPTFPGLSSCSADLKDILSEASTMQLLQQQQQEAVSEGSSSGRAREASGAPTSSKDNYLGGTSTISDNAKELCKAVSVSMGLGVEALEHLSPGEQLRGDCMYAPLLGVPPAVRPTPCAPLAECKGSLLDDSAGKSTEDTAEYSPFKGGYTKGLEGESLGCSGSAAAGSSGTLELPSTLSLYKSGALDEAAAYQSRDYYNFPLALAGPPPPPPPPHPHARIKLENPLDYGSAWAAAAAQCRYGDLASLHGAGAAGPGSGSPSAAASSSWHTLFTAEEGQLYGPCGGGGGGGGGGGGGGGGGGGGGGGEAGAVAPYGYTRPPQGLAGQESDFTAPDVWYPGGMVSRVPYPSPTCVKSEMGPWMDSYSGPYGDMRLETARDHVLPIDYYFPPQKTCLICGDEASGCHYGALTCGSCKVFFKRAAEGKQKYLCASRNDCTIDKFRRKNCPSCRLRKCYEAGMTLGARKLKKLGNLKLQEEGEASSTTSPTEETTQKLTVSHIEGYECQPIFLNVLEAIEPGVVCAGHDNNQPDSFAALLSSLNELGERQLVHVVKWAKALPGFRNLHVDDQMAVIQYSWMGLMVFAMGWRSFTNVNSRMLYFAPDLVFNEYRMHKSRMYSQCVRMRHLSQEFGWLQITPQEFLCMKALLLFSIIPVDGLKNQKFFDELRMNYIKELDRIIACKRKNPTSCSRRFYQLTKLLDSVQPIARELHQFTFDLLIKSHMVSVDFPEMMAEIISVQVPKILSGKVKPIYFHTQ
Estrogen receptor (Homo sapiens), sequence (P03372 whole entry, looked up): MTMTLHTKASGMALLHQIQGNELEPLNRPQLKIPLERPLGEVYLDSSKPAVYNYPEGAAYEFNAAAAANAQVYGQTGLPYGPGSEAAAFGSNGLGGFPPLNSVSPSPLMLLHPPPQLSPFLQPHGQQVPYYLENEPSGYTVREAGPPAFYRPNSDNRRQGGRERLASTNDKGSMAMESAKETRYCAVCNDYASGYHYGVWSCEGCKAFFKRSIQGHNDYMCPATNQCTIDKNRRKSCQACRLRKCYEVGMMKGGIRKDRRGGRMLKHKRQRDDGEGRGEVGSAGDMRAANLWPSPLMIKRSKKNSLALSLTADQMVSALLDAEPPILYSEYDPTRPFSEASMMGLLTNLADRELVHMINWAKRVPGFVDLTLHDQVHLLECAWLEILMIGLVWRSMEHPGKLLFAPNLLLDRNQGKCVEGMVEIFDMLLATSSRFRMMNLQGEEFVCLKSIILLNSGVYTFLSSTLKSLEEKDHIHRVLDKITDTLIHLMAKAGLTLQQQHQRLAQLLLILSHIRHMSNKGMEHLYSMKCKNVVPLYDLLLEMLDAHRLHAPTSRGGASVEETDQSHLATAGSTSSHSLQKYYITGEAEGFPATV

| SMILES | Potency [1] | Potency [2] | Potency [3] | Potency [4] | Potency [5] | Potency [6] | Potency [7] | Potency [8] | Potency [9] | Potency [10] | Potency [11] | Potency [12] | Potency [13] | Potency [14] | Potency [15] | Potency [16] | outcome [17] | Potency [18] | Potency [19] | Potency [20] |
| --- | --- | --- | --- | --- | --- | --- | --- | --- | --- | --- | --- | --- | --- | --- | --- | --- | --- | --- | --- | --- |
| CC(CC=O)c1ccccc1 (stereo not drawn) | inactive | inactive | inactive | inactive | inactive | inactive | inactive | inactive | inactive | inactive | inactive | inactive | inactive | inactive | inactive | inactive | inactive | 54.5 µM (active) | – | – |
| CCO[C@H](Cc1ccc(OCCc2ccc(OS(C)(=O)=O)cc2)cc1)C(=O)O | inactive | inactive | inactive | inactive | inactive | inactive | inactive | inactive | inactive | inactive | inactive | inactive | inactive | inactive | inactive | inactive | inactive | inactive | inactive | inactive |
| COc1ccnc(CS(=O)c2nc3ccc(OC(F)F)cc3[nH]2)c1OC (stereo not drawn) | inactive | inactive | inactive | inactive | inactive | inactive | inactive | inactive | inactive | inactive | inactive | inactive | inactive | inactive | – | – | inactive | inactive | – | inactive |
| COc1cccc(N(C)C(=S)Oc2ccc3c(c2)CCCC3)n1 | inactive | inactive | inactive | inactive | inactive | inactive | inactive | inactive | inactive | inactive | inactive | inactive | inactive | – | inactive | inactive | inactive | – | – | inactive |
| CC(=O)NO | inactive | inactive | inactive | inactive | inactive | inactive | inactive | inactive | inactive | inactive | inactive | – | inactive | inactive | inactive | – | inactive | inactive | inactive | inactive |
| CCCCO | inactive | inactive | inactive | inactive | inactive | inactive | inactive | inactive | inactive | inactive | inactive | – | inactive | inactive | inactive | inactive | inactive | inactive | – | inactive |
| C=CC(=O)OCCOc1ccccc1 | inactive | inactive | inactive | inactive | inactive | inactive | inactive | inactive | inactive | inactive | inactive | – | inactive | inactive | 68.5 µM (active) | inactive | inactive | 61.1 µM (active) | – | – |
| O=C(O)C1(C(=O)Nc2ccc(Cl)cc2Cl)CC1 | inactive | inactive | inactive | inactive | inactive | inactive | inactive | inactive | inactive | inactive | inactive | inactive | 13.7 µM (active) | inactive | inactive | – | inactive | inactive | inactive | – |
| CCCCCCCCCCCC(=O)OC[C@@H](O)[C@H]1OC[C@H](OCCO)[C@H]1OCCO | inactive | inactive | inactive | inactive | inactive | inactive | inactive | inactive | inactive | inactive | inactive | inactive | inactive | inactive | inactive | inactive | inactive | inactive | – | – |
| c1cc(CCCc2ccncc2)ccn1 | inactive | inactive | inactive | inactive | inactive | inactive | inactive | inactive | inactive | – | inactive | inactive | inactive | inactive | inactive | – | inactive | inactive | – | – |
| CCOC(=O)C(O)c1ccccc1 (stereo not drawn) | inactive | inactive | inactive | inactive | inactive | inactive | inactive | inactive | inactive | inactive | inactive | inactive | inactive | – | inactive | inactive | inactive | inactive | inactive | – |
| CCC(C)O (stereo not drawn) | inactive | inactive | inactive | inactive | inactive | inactive | inactive | inactive | inactive | inactive | inactive | – | inactive | inactive | inactive | inactive | inactive | inactive | – | – |
| O=C(O)c1ccco1 | inactive | inactive | inactive | inactive | inactive | inactive | inactive | inactive | inactive | inactive | inactive | inactive | inactive | inactive | inactive | inactive | inactive | inactive | – | – |
| COc1ccc(C(=O)N2CCN(CC(=O)N3CCOCC3)CC2)cc1 | inactive | inactive | inactive | inactive | inactive | inactive | inactive | inactive | inactive | inactive | inactive | inactive | inactive | inactive | – | inactive | inactive | inactive | – | inactive |
